Results filed as inconclusive are left out. The source made the active and inactive calls. Calls come from the whole dose curve; as a rule, active = well fitted curve in the direction sought with a large enough effect; inconclusive = small, poorly fitted or top-dose-only effect, or another doubt; inactive = no such curve, though single readings can be large; an effect the other way counts as inactive or inconclusive.

In PubChem BioAssay (NCATS) one finds Potency data, which are given here for 16 molecules.

Experiment [1] in a line: qHTS of pediatric cancer cell lines to identify multiple opportunities for drug repurposing: Primary screen for BT-37 cells (AID 1347094). Note: potency is the fitted concentration of half-maximal effect. Summed up: (§1)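 Primary screen of approved and investigational compounds on cells in growth media at 37 degrees C, 5% CO2. MIPE set at 11-point and NPC set at 8-point dilutions; viability scored by ATP-based luminescence at 48 hours.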
A general note: qHTS replaces the single test concentration by a dilution series.

Experiment [2] can be described thus: qHTS of pediatric cancer cell lines to identify multiple opportunities for drug repurposing: Primary screen for NB-EBc1 cells (AID 1347095). Note: potency is the fitted concentration of half-maximal effect. The essentials:
as §1

Experiment [3] in a line: qHTS of pediatric cancer cell lines to identify multiple opportunities for drug repurposing: Primary screen for U-2 OS cells (AID 1347096). Note: nearly all actives have a fitted effect of over 50% in size. Note: potency is the fitted concentration of half-maximal effect. The essentials:
(§2)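 Cells (500-1,000/well) rested 5 h, then received compounds for 48 h; metabolically active cells were measured by CellTiter-Glo luminescence. Final concentrations spanned up to 46 µM (MIPE, 11-point) or 0.59 nM-46 µM (NPC, 8-point) in primary screens, 11-point in follow-ups.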

The nature of experiment [4]: qHTS of pediatric cancer cell lines to identify multiple opportunities for drug repurposing: Primary screen for Saos-2 cells (AID 1347097). Note: nearly all actives have a fitted effect of over 40% in size. Note: potency is the fitted concentration of half-maximal effect. Summed up:
as §1

Experiment [5] in a line: qHTS of pediatric cancer cell lines to identify multiple opportunities for drug repurposing: Primary screen for LAN-5 cells (AID 1347100). Note: potency is the fitted concentration of half-maximal effect. The essentials:
as §2

The nature of experiment [6]: qHTS of pediatric cancer cell lines to identify multiple opportunities for drug repurposing: Primary screen for BT-12 cells (AID 1347101). Note: nearly all actives have a fitted effect of over 25% in size. Note: potency is the fitted concentration of half-maximal effect. The essentials:
as §2

The nature of experiment [7]: qHTS of pediatric cancer cell lines to identify multiple opportunities for drug repurposing: Primary screen for Rh18 cells (AID 1347102). Note: nearly all actives have a fitted effect of over 65% in size. Note: potency is the fitted concentration of half-maximal effect. The essentials: as §2
A short description of experiment [8]: qHTS of pediatric cancer cell lines to identify multiple opportunities for drug repurposing: Primary screen for OHS-50 cells (AID 1347103). Note: nearly all actives have a fitted effect of over 40% in size. Note: potency is the fitted concentration of half-maximal effect. Summed up: as §2
Experiment [9] in a line: qHTS of pediatric cancer cell lines to identify multiple opportunities for drug repurposing: Primary screen for RD cells (AID 1347104). Note: nearly all actives have a fitted effect of over 55% in size. Note: potency is the fitted concentration of half-maximal effect. The essentials:
as §1

The nature of experiment [10]: qHTS of pediatric cancer cell lines to identify multiple opportunities for drug repurposing: Primary screen for MG 63 (6-TG R) cells (AID 1347105). Note: nearly all actives have a fitted effect of over 50% in size. Summed up: as §1
Experiment [11] in a line: qHTS of pediatric cancer cell lines to identify multiple opportunities for drug repurposing: Primary screen for control Hh wild type fibroblast cells (AID 1347106).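 Note: series mostly up to about 46 µM; a drop in luminescence marks cytotoxicity and a rise apparent proliferation; nearly all actives have a fitted effect of over 55% in size.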 Summed up:
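Cells (500-1,000/well) in growth media were settled 5 h at 37 degrees C, then given compounds for 48 h. Viability was read as CellTiter-Glo luminescence. Primary runs used MIPE at 11 points (0.78 nM-46 µM) and NPC at 8 points (0.59 nM-46 µM); follow-ups used 11 points.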

A short description of experiment [12]: qHTS of pediatric cancer cell lines to identify multiple opportunities for drug repurposing: Primary screen for Rh30 cells (AID 1347107). Note: nearly all actives have a fitted effect of over 75% in size. Note: potency is the fitted concentration of half-maximal effect. Summed up:
as §2

Experiment [13] in a line: qHTS of pediatric cancer cell lines to identify multiple opportunities for drug repurposing: Primary screen for NB1643 cells (AID 1347099). Note: nearly all actives have a fitted effect of over 50% in size. Note: potency is the fitted concentration of half-maximal effect. Summed up: as §1
Experiment [14] in a line: qHTS of pediatric cancer cell lines to identify multiple opportunities for drug repurposing: Primary screen for Rh41 cells (AID 1347108). Note: nearly all actives have a fitted effect of over 70% in size. Note: potency is the fitted concentration of half-maximal effect. Summed up: as §1
The nature of experiment [15]: qHTS of pediatric cancer cell lines to identify multiple opportunities for drug repurposing: Primary screen for SK-N-SH cells (AID 1347098). Note: nearly all actives have a fitted effect of over 65% in size. Note: potency is the fitted concentration of half-maximal effect. The essentials: as §2
A short description of experiment [16]: qHTS of pediatric cancer cell lines to identify multiple opportunities for drug repurposing: Confirmatory screen for NB1643 cells (AID 1347109). Note: nearly all actives have a fitted effect of over 45% in size. Note: potency is the fitted concentration of half-maximal effect. The essentials:
as §2

A short description of experiment [17]: qHTS of pediatric cancer cell lines to identify multiple opportunities for drug repurposing: Confirmatory screen for A673 cells (AID 1347110).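 Note: potency is the fitted concentration of half-maximal effect; cells exposed to compound for 48 h before the viability read; nearly all actives have a fitted effect of over 65% in size.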 Summed up: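 qHTS titration format: primary MIPE 0.78 nM-46 µM (11 pts), NPC 0.59 nM-46 µM; confirmation 11 pts. 48 h, CTG luminescence.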
Experiment [18] in a line: qHTS of pediatric cancer cell lines to identify multiple opportunities for drug repurposing: Confirmatory screen for SK-N-MC cells (AID 1347111).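 Note: potency is the fitted concentration of half-maximal effect; cells exposed to compound for 48 h before the readout; nearly all actives have a fitted effect of over 70% in size.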 The essentials:
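Seed 500-1,000 cells/well; rest 5 h at 37 degrees C. Pin-transfer compounds, 11-point titration. Incubate 48 h. Add CellTiter-Glo, 15 min RT, read luminescence.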

Experiment [19] is described as follows: qHTS of pediatric cancer cell lines to identify multiple opportunities for drug repurposing: Confirmatory screen for LAN-5 cells (AID 1347113). Note: nearly all actives have a fitted effect of over 65% in size. Note: potency is the fitted concentration of half-maximal effect. Summed up: as §2
Experiment [20] is described as follows: qHTS of pediatric cancer cell lines to identify multiple opportunities for drug repurposing: Confirmatory screen for BT-12 cells (AID 1347112). Note: nearly all actives have a fitted effect of over 55% in size. The essentials: as §2

In the case of `CON=C(C(=O)N[C@@H]1C(=O)N2C(C(=O)OCOC(=O)C(C)(C)C)=C(C=Cc3scnc3C)CS[C@H]12)c1csc(N)n1`, the Potency entry in experiment [1], in [2], in experiment [3], in [4], in [5] and in [6] was “inactive” throughout. Moreover, the Potency result in [7], in experiment [8], in [9], in [10], in experiment [11] and in [12] was “inactive” throughout.
Regarding `Cc1ccc(C(=O)Nc2cccc(C(F)(F)F)c2)cc1Nc1nc(-c2cccnc2)nc2c1cnn2C`, the Potency in [1] was 24.3 µM (active); in experiment [2] it was 8.33 µM (active); in experiment [13] it was 7.43 µM (active); in experiment [5], 13.2 µM (active); in experiment [6], 24.3 µM (active); in experiment [7] it was 20.9 µM (active). Also, the Potency in experiment [8] was 21.7 µM (active); in [9], 14.8 µM (active); in experiment [12] it was 18.7 µM (active); in experiment [14], 18.7 µM (active). Moreover, the Potency result in [3] and in experiment [11] was “inactive” each time.
For `Cc1ccc(C(C)(O)c2nc3ccccc3s2)c(C)c1` (stereo not drawn), the Potency in experiment [1] is 3.85 µM (active); in experiment [2], 1.32 µM (active); in experiment [5], 3.72 µM (active). Besides, the Potency result in [3], in [7], in experiment [9], in [11], in experiment [12] and in [14] was “inactive” throughout.
`CC(C)C[C@H](CC(=O)O)C(=O)N[C@@H](Cc1c[nH]c2ccccc12)C(=O)N[C@@H](C)c1ccccc1`: the Potency in [1] was 3.06 µM (active); in [2], 1.05 µM (active); in experiment [5] it was 2.64 µM (active). The Potency entry in experiment [3], in experiment [7], in experiment [9], in [10], in experiment [11] and in experiment [12] was “inactive” each time.
As for `Nc1ncnc2ccccc12`, the Potency result in experiment [1], in [2], in [3], in experiment [4], in [5] and in experiment [6] was “inactive” in each case. Further, the Potency entry in [7], in experiment [8], in experiment [9] and in [12] was “inactive” throughout. Also, the Potency in experiment [14] was 23.5 µM (active).
Turning to `C[C@]12CCC3c4ccc(O)cc4CCC3C1CCC2=O` (stereo partly drawn), the Potency entry in [1], in experiment [2], in experiment [3], in experiment [15], in experiment [5] and in [6] was “inactive” each time. Further, the Potency result in [7], in experiment [9], in experiment [10], in experiment [11] and in [12] was “inactive” throughout.
On to `C[C@@H]1CCN(C(=O)CC#N)C[C@H]1N(C)c1ncnc2[nH]ccc12`, for which the Potency entry in [1], in experiment [2], in [3], in experiment [4], in [5] and in experiment [6] was “inactive” throughout. Further, the Potency entry in [7], in experiment [9], in experiment [11] and in experiment [12] was “inactive” throughout.
`COc1ncc(-c2ccc3nccc(-c4ccnnc4)c3c2)cc1NS(=O)(=O)c1ccc(F)cc1F`: the Potency is 0.0611 µM (active) in experiment [1]; 0.001 µM (active) in experiment [2]; 7.43 µM (active) in experiment [3]; 0.0662 µM (active) in experiment [13]; 0.105 µM (active) in experiment [5]; 0.0372 µM (active) in [7]. For the same molecule, the Potency in [8] was 0.001 µM (active); in experiment [9], 0.372 µM (active); in [12] it was 1.48 µM (active); in experiment [14], 0.0118 µM (active); in experiment [16] it was 0.465 µM (active); in [17], 0.208 µM (active). The Potency in experiment [18] is 0.0329 µM (active); in [19], 0.0737 µM (active). Besides, in [11], the Potency entry is “inactive”.
For `COc1cc(O)c2c(c1)C(=O)c1cc(C)cc(O)c1C2=O`, the Potency entry in [1], in experiment [2], in [3], in experiment [15], in experiment [13] and in [6] was “inactive” in each case. The Potency result in experiment [7], in [8], in experiment [9], in [10] and in [11] was “inactive” in each case.
For the molecule `CN[C@@H](C)C(=O)N[C@H]1CN(C(=O)CC(C)C)CC[C@H]2CC[C@@H](C(=O)NC(c3ccccc3)c3ccccc3)N2C1=O`, the Potency is 0.153 µM (active) in experiment [1]; 2.96 µM (active) in [2]; 0.296 µM (active) in experiment [4]; 0.187 µM (active) in experiment [5]; 0.485 µM (active) in experiment [6]; 0.243 µM (active) in [8]. Further, the Potency in experiment [18] is 7.37 µM (active). For the same molecule, the Potency entry in experiment [3], in experiment [11], in [12], in experiment [16], in experiment [20] and in experiment [19] was “inactive” each time.
Regarding `COCCCCC(=NOCCN)c1ccc(C(F)(F)F)cc1`, the Potency entry in experiment [1], in experiment [2], in [3], in [13], in [5] and in [7] was “inactive” each time. Also, the Potency result in [11] is “inactive”. The Potency is 24.1 µM (active) in experiment [15], 33.2 µM (active) in experiment [9], 23.5 µM (active) in experiment [12] and 20.9 µM (active) in experiment [14].
Take `Cn1c(N2CCCCS2(=O)=O)nc(C(=O)NCc2ccc(F)cc2)c(O)c1=O`: the Potency result in [1], in [2], in [3], in [15], in [13] and in [5] was “inactive” each time. Also, the Potency result in experiment [6], in experiment [7], in experiment [8], in experiment [9], in experiment [10] and in experiment [11] was “inactive” throughout. The Potency result in [12] and in experiment [14] was “inactive” in each case.
`CCOC(=O)C1=C(N)Oc2ccc(Br)cc2C1C(C#N)C(=O)OCC` (stereo not drawn): the Potency entry in [1], in experiment [3], in [6], in experiment [8], in experiment [10] and in experiment [11] was “inactive” each time. For the same molecule, the Potency entry in experiment [12] was “inactive”. Further, the Potency in [2] is 6.62 µM (active); in experiment [15], 24.1 µM (active); in experiment [13], 10.5 µM (active); in [7] it was 14.8 µM (active); in experiment [9], 29.6 µM (active).
Take `COc1ccc(-c2coc3cc(O)cc(O)c3c2=O)cc1`: the Potency result in [1], in [2], in experiment [3], in [5], in [6] and in experiment [7] was “inactive” throughout. The Potency entry in experiment [9], in [10], in experiment [11], in [12], in experiment [14] and in experiment [20] was “inactive” each time. Moreover, the Potency was 24.1 µM (active) in [15], 0.117 µM (active) in [17] and 1.04 µM (active) in experiment [18].
For `COc1cc(Nc2ncc(F)c(Nc3ccc4c(n3)NC(=O)C(C)(C)O4)n2)cc(OC)c1OC`, the Potency result in [1], in experiment [3], in experiment [6] and in [11] was “inactive” throughout. The Potency was 4.18 µM (active) in experiment [2], 0.935 µM (active) in [4] and 0.544 µM (active) in experiment [8].
With `Oc1ccc(C2=Cc3ccc(O)cc3OC2)cc1`, the Potency was 12.2 µM (active) in [1]; 1.66 µM (active) in experiment [2]; 11.8 µM (active) in [4]; 9.35 µM (active) in experiment [13]; 4.85 µM (active) in [6]; 5.26 µM (active) in [9]. Moreover, the Potency in experiment [12] is 11.8 µM (active); in experiment [14] it was 5.9 µM (active). For the same molecule, the Potency entry in experiment [3], in [10] and in experiment [11] was “inactive” throughout.
